Abeta rescue = compounds reversing amyloid beta toxicity in yeast | yeast expressing A-beta42, growth rescue, OD600, 48 h; response scale: 0% DMSO, 100% iron-clioquinol control | Potency, µM (doses to about 46.1 µM), actives largely listed as activators | 410,000 tested, 0.063% active | AID 1347071; further: nearly all actives have a fitted effect of over 55% in size
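Growth rescue measured by 600 nm absorbance after 48 h yeast culture at 30 C with compound. Values normalized between DMSO and an equimolar ferric chloride plus clioquinol control.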
ASM inhibitor = blocks human secretory acid sphingomyelinase | P17405 | placental ASM, HMU-PC fluorogenic substrate, 60 min | Potency, µM (series often up to 57.5 µM), for inactives: at the highest dose activity change, negative = inhibition, usual class: inhibitors | 340,000 tested, 0.006% active
Target sequence (P17405 47-631 limits assumed): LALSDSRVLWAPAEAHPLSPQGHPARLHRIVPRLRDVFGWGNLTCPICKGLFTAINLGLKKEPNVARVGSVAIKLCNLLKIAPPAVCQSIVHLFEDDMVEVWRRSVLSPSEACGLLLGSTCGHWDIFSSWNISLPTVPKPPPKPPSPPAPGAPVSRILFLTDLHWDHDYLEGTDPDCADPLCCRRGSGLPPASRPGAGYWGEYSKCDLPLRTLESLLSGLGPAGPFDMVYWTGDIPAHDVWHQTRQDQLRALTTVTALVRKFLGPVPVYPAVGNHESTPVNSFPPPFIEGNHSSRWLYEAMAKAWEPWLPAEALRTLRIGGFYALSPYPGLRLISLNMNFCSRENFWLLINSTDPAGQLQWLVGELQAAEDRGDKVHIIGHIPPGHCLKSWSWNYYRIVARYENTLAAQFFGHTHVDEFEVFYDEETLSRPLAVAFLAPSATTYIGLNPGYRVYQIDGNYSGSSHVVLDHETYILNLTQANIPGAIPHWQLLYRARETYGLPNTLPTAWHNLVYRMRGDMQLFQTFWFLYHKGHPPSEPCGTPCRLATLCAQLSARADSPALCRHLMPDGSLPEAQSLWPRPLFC
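Fluorogenic HMU-PC substrate (9 uM final) is turned over by placental ASM in 60 min at 37 C after a 10 min compound preincubation. Reaction ended by alkaline stop (pH 10), with fluorescence read at 386/447 nm.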
aSyn rescue = alpha-synuclein toxicity inhibition in yeast; Yeast expressing alpha-synuclein, growth rescue, BacTiter-Glo, 24 h; Potency, µM (doses to about 46.1 µM), inactives show top-dose growth rescue (activation), usual class: activators; 370,000 tested, 0.14% active; further: % of control where 0% means no effect; nearly all actives have a fitted effect of over 65% in size
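Rescue of yeast growth: cells expressing toxic alpha-synuclein, induced in galactose at OD600 0.02, incubated with compound 24 h at 30 C. ATP luminescence quantified growth; inhibitors of toxicity appear as activators.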
Rango-impB inh = Rango-importin beta binding inhibition; Potency, µM (series often up to 92.2 µM), inactives show at the highest dose inhibition of complex formation; Rango CFP/YFP FRET sensor + importin beta, 45 min; 340,000 tested, 0.031% active; calls by dose curve;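 further: 0% = DMSO wells and 100% = buffer wells lacking importin beta; nearly all actives have a fitted effect of over 15% in size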
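Inhibition scored from the CFP 486 nm/YFP 530 nm FRET ratio 45 min after adding 0.125 microM importin beta to 50 nM Rango biosensor preincubated 5 min with compound (room temperature, PBS with DTT, Tween-20, BSA). No-importin wells as positive control.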
Rango dissoc inh = inhibition of RanGTP-driven Rango-importin beta dissociation | O95149+P62826 | Biochemical FRET Rango-importin beta, RanGTP-induced dissociation | Potency, µM (doses to about 46.1 µM), inactives show at the top dose activity change, negative = inhibition | 340,000 tested, 0.071% active; calls by dose curve; further: % of control where 0% means no effect; nearly all actives have a fitted effect of over 45% in size
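Two FRET readings bracket the reaction: one 5 min after compound meets Rango–importin beta, another 45 min after RanGTP-RCC1 (0.6 uM Ran, 0.2 uM RCC1, 2 mM GTP) is added. Only the second defines inhibition.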
TDP43 rescue = inhibitors of TDP-43 toxicity in yeast. TDP-43 expressing yeast growth rescue, BacTiter-Glo, 24 h. Potency, µM (highest dose often 46.1 µM), inactives show top-dose growth rescue (activation), actives largely listed as activators. 410,000 tested, 1.8% active; further: % of control where 0% means no effect; nearly all actives have a fitted effect of over 50% in size
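Galactose-induced TDP-43 yeast, OD600=0.02, compound pinned; 24 hr, 30 deg C; BacTiter-Glo luminescence for growth. Inhibitors of TDP-43 toxicity read as activators.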
Numbers without * were called inactive; i = inactive; ? = inconclusive; · = not tested or not shown; [ ] = dose if it differs, or a comment. In the library only some 2% were active in any assay of this set; here they are far more common. Unless noted, the call rests on the fitted dose curve; in most records, active means well fitted curve in the direction sought with a large enough effect; inconclusive means small, poorly fitted or top-dose-only effect, or another doubt; inactive means no such curve, though single readings can be large; an effect the other way counts as inactive or inconclusive. Potency means the concentration at half of the fitted maximal effect.

SMILES	Abeta rescue	ASM inhibitor	aSyn rescue	Rango-impB inh	Rango dissoc inh	TDP43 rescue
N/C(=N\OC(=O)/C=C/c1ccccc1Cl)c1ccccn1	i	9%	-10%	7%	1%	?
O=C(C1CCC1)N1CCCc2cc(S(=O)(=O)N3CCN(c4cccc(Cl)c4)CC3)ccc21	i	·	·	·	·	16%
CC12CCC3C(=CCc4cc(O)ccc43)C1CC(=NO)C2O (stereo not given)	i	2%	6%	-2%	-16%	19%
O=C(/C=C/c1ccccc1)NC(=S)NNC(=O)Cc1cccs1	?	2%	20µM*	0%	0%	11µM*
O=C(CSc1ncccn1)N/N=C/c1ccc(OC2CSC2)cc1	i	1%	6%	5%	1%	11µM*
CCc1nc(-c2ccc(-c3ccc(OC)cc3)nc2OC)no1	i	0%	-8%	-5%	?	?
S=C(Nc1nc2c(s1)CCCC2)NC1CC1	8.9µM*	-2%	2%	-1%	-2%	26%
COC(=O)CCCC(=O)Nc1ccc(Cl)c(Cl)c1	i	1%	-4%	-1%	-5%	10µM*
COc1ccccc1NC(=O)c1cc(S(=O)(=O)N2CCCCCC2)ccc1F	i	1%	1%	-1%	-6%	11µM*
COc1ccc(CN(C(=O)/C=C/C(=O)c2ccc(OC)cc2O)C(C(=O)NC2CCCCC2)c2ccncc2)cc1 (stereo not given)	i	0%	35µM*	0%	-4%	28%
O=C(Nc1ccc(S(=O)(=O)Nc2nccs2)cc1)c1cccc(N2C(=O)c3ccccc3C2=O)c1	i	-2%	10%	?	-19%	13%
CCc1nn(CC(=O)NCc2ccc(OC)cc2OC)c(=O)c2cc3c(OC)cccc3n12	i	·	·	·	·	?
COCc1cccc(-c2csc(C(C)(O)c3cccc(F)c3)n2)c1 (stereo not given)	i	·	-6%	·	·	35µM*
CCOC(=O)c1sc(N)c(C(=O)OCC)c1C	i	-4%	2%	1%	4%	?
COc1ccccc1C(=O)Nc1nnc(-c2ccc3c(c2)CCCC3)o1	i	-12%	?	1%	0%	18µM*
CC1(C(=O)O)CCCN(C(=O)C2(c3ccc(Cl)cc3)CCCC2)C1 (stereo not given)	i	·	-8%	·	·	18µM*
O=S(=O)(NCc1ccc(F)cc1)c1ccc(N2CCCCS2(=O)=O)cc1	i	·	·	·	·	12%[9.22 µM]
COc1cc(C(=O)Nc2ccc(Cl)c(C(F)(F)F)c2)cc(OC)c1OC	i	?	?	8%	25%	18µM*
COC(=O)c1ccccc1NC(=O)N1CCC(N2CCN(Cc3ccc(F)cc3)C(=O)C2=O)CC1	i	·	·	·	·	19%
CCC1=Nc2cc(C(=O)O)ccc2Sc2ccc(Cl)cc21	i	9%	-15%	2%	-10%	14µM*
COc1ccc(OCC(=O)Nc2nc3c(s2)CCCC3)cc1	i	1%	11%	-2%	1%	?
Cc1cc(C)c2c(=O)c3c(oc2c1)C(=O)N(Cc1ccco1)C3c1ccccc1F (stereo not given)	i	·	·	·	·	21%
CN(CCc1ccccc1)C(c1ccnc2ccccc12)c1nnnn1-c1ccc2c(c1)OCCO2 (stereo not given)	i	·	1%	·	·	35µM*
Cc1cc(-c2ccc(C)c(S(=O)(=O)NCCc3ccc(S(N)(=O)=O)cc3)c2)on1	i	0%	5%	4%	-15%	8%
COc1ccc(C(=O)Oc2ccc(/C=N/O)cc2)cc1	i	0%	·	3%	3%	10µM*
O=C(Nc1ccc2c(c1)OCO2)c1cc(C2CCCN(C(=O)CCc3ccccc3)C2)on1 (stereo not given)	i	·	-4%	·	·	22µM*
CCc1c(C)sc(NC(=O)C2CC(c3c(F)cccc3Cl)=NO2)c1C#N (stereo not given)	i	-2%	0%	-4%	-8%	20µM*
CC(=O)c1cccc(Nc2cc(C)nc3nc(-c4ccccc4C)nn23)c1	i	·	·	·	·	11µM*
CCOC(=O)c1ccccc1NC(=S)N1CCC(C)CC1	i	-2%	1%	-2%	3%	11µM*
Cc1ncc(CO)c2c1Oc1nc(-c3ccccc3Cl)nc(SCc3ccccc3F)c1C2	i	·	·	·	·	19%
